Source: PubChem BioAssay (National Center for Advancing Translational Sciences (NCATS))
HT1080 IDH1KD tx = qHTS for induction of synthetic lethality in tumor cells producing 2HG: qHTS for the HT-1080-IDH1KD cell line | Potency, µM (top dose mostly 46.1 µM), usual class: cytotoxic | HT-1080 IDH1 knockdown viability, ATP luminescence, 48 h | 2% of 360,000 active
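Knockdown cells (IDH1KD HT-1080) received compounds 2 h after plating at 750 cells/well and were kept 48 h at 37 °C in 5% FBS RPMI. A CellTiter-Glo luminescence read gave % activity for curve fitting.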
IL1B secr inh = qHTS for Inhibitors of Inflammasome Signaling: IL-1-beta AlphaLISA Primary Screen | AID 743279, 2014 | activity change, % at 57.5 µM | 4.7% of 360,000 active | THP-1 LPS/ATP IL-1B secretion, AlphaLISA, 16 h; stronger effect = lower value; in the data active = activity change below about -50%; inconclusive = mostly about -30% to -49%
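Secreted IL-1B measured by AlphaLISA bead assay after 16 h compound exposure of THP-1 cells; compounds (final up to 57.5 uM) added 1 h before LPS (250 ng/mL) and ATP (1.25 mM) stimulation; lower signal means less secretion.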
TDP1 cell noCPT = qHTS for Inhibitors of human tyrosyl-DNA phosphodiesterase 1 (TDP1): qHTS in cells in absence of CPT. DT40 Tdp1-/- hTDP1 cells, no CPT, ATP luminescence, 48 h. Potency, µM (doses to about 46.2 µM), usual class: inhibitors. 15% of 420,000 active; note: nearly all actives have a fitted effect of over 55% in size
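No-CPT arm: Tdp1-/-;hTDP1 DT40 cells (400/well) plus compounds, incubated ≥48 hr at 37 °C. Readout CellTiter-Glo luminescence.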
ELG1 repair inh = qHTS screen for small molecules that inhibit ELG1-dependent DNA repair in human embryonic kidney (HEK293T) cells expressing luciferase-tagged ELG1; HEK293T ELG1-luciferase reporter, luminescence, 16 h; DNA damage induced by 5-fluorouridine; Potency, µM (doses to about 46.1 µM), usual class: inhibitors; 2.3% of 330,000 active; AID 504467, 2011; note: nearly all actives have a fitted effect of over 55% in size
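Luminescence from the luciferase reporter, measured 30 min after ONE-Glo reagent at room temperature, was the read-out. Beforehand, 2,000 cells per well were exposed for 16 hr at 37 °C to 5-fluorouridine together with compound or vehicle.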
DT40 TDP1 CPT = qHTS for Inhibitors of human tyrosyl-DNA phosphodiesterase 1 (TDP1): qHTS in cells in presence of CPT; 12% of 420,000 active; chicken DT40 Tdp1-/-;hTDP1 cells + 20 nM CPT, ATP luminescence, 48 h; AID 686979, 2013; Potency, µM (series often up to 46.2 µM), usual class: inhibitors; note: nearly all actives have a fitted effect of over 55% in size
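Chicken DT40 Tdp1-/- cells stably complemented with human TDP1 were seeded at 400 cells/well in medium containing 20 nM camptothecin, exposed to pin-transferred compounds, and grown at 37 °C for at least 48 hr. Viability was read as ATP luminescence.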
HT1080NT lethal = qHTS for induction of synthetic lethality in tumor cells producing 2HG: qHTS for the HT-1080-NT fibrosarcoma cell line. HT-1080-NT fibrosarcoma viability, CellTiter-Glo ATP luminescence, 48 h. Potency, µM (highest dose often 46.1 µM), actives largely listed as cytotoxic. 1.6% of 360,000 active;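 note: NT is the 2HG producing partner of a matched IDH1 knockdown line; nearly all actives have a fitted effect of over 55% in size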
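Toxicity toward the 2HG-producing NT line was scored as %Activity, normalised to DMSO and no-cell wells, from CellTiter-Glo luminescence after 48 hours' treatment.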
Numbers stand for hits; 0 = inactive; ? = inconclusive; - = no result shown; [ ] = remark or other dose. An excerpt weighted towards active compounds, which were near 19% of everything screened. Unless noted, calls come from the whole dose curve; as a rule, active = well fitted curve in the direction sought with a large enough effect; inconclusive = small, poorly fitted or top-dose-only effect, or another doubt; inactive = no such curve, though single readings can be large; an effect the other way counts as inactive or inconclusive.

SMILES	HT1080 IDH1KD tx	IL1B secr inh	TDP1 cell noCPT	ELG1 repair inh	DT40 TDP1 CPT	HT1080NT lethal
CCCCn1c(CCNC(=O)c2ccco2)nc2ccccc21	0	0	?	0	?	0
COc1ccccc1CN1C[C@@H]2C[C@@H](c3ccccc3C)N3CCC[C@@]23C1=O	0	0	29.1µM	0	?	0
CCCC1NC(=O)c2cccnc2-n2c1nc1cc(C)cc(C)c1c2=O (stereo unspecified)	0	0	?	-	?	0
CN(C(=O)COC(=O)c1ccc2c(c1)OCO2)c1c(N)n(Cc2ccccc2)c(=O)[nH]c1=O	0	0	0	0	0	0
CN(C(=O)CSc1nc2ncccc2o1)c1ccc(F)cc1	-	-	0	-	0	-
Cn1nnnc1Sc1ncnc2scc(-c3cc4ccccc4o3)c12	-	-	-	21µM	-	-
CCOc1ccccc1Nc1sc(C(=O)c2ccc(Cl)cc2)c(N)c1S(=O)(=O)c1ccccc1	-	-	?	-	0	-
CS(=O)(=O)N1CCC[C@@]2(CCN(C(=O)Nc3cccc(C#N)c3)C2)C1	-	-	0	-	0	-
CCn1c(=O)c([N+](=O)[O-])c(NCC2CCCO2)c2ccccc21 (stereo unspecified)	0	0	0	0	0	0
COc1ccc(C(CNC(=O)CCNC(=O)c2ccccc2OC)N2CCCC2)cc1 (stereo unspecified)	0	0	0	?	0	0
CCOc1ccccc1N(C(=O)c1snc(C(N)=O)c1N)C(C(=O)NC1CCCC1)c1ccco1 (stereo unspecified)	0	0	0	0	0	0
Oc1c(Br)cc(Br)cc1CNn1cnnc1	0	0	0	0	0	0
COCc1nnc(NC(=O)c2ccc(S(=O)(=O)N(C)c3ccccc3)cc2)o1	0	0	?	0	16.4µM	0
COC(=O)c1sccc1NC(=O)Nc1cccc([N+](=O)[O-])c1	0	0	0	0	0	0
Cc1ccc(C=C2C=C(c3ccccc3)OC2=O)cc1	0	0	26µM	-	?	0
COc1ccc(-c2cn[nH]c2-c2ccc(OC)cc2O)cc1	?	-84	?	10µM	?	?
CN1CCN(C(=O)CCNC(=O)Cn2ccc3ccccc3c2=O)CC1	0	0	?	0	0	0
O=c1cnc2cnc(Nc3ccccc3)nc2n1CCc1ccccc1	-	-	?	-	0	-
Cc1cccnc1-c1cccc2c1OC(CNC(=O)/C=C/c1cccs1)C2 (stereo unspecified)	-	-	?	-	0[9.04 µM]	-
CC1=C(C(=O)N2CCCCCC2)CC(CC(=O)NC(c2ccccc2)c2ccccc2)C(=O)N1CCC1=CCCCC1 (stereo unspecified)	?	?	16µM	-	21µM	?
CCOC(=O)C1(CCOc2ccccc2)CCN(Cc2ccc(OCC)c(CO)c2)CC1	0	0	18.4µM	-	14.6µM	?
O=c1ncccn1C1OC(CO)C(O)C1O (stereo unspecified)	0	0	0	-	0	0
O=C(CN1CCN(C(=O)C2CC2)CC1)Nc1cc(C(F)(F)F)cc(C(F)(F)F)c1	0	0	?	0	?	0
C/C(CC(=O)Nc1ccc(N(C)C)cc1)=N\NC(=O)c1ccc([N+](=O)[O-])cc1Cl	0	0	20.6µM	0	?	0
CN(Cc1ccccc1)S(=O)(=O)c1ccc(Cl)c(C(=O)NCCc2ccccn2)c1	0	0	?	?	16µM	0
SMILES	HT1080 IDH1KD tx	IL1B secr inh	TDP1 cell noCPT	ELG1 repair inh	DT40 TDP1 CPT	HT1080NT lethal
C/C=C/c1ccc(OCC(=O)Nc2ccncc2)c(OC)c1	0	0	?	0	18µM	0
CC1C(=O)N(Cc2cn(Cc3ccco3)nn2)CCS(=O)(=O)N1Cc1ccc(-c2ccc(F)cc2Cl)cc1 (stereo unspecified)	?	0	?	-	?	0
C/C(=N\Nc1nc2ccccc2[nH]1)c1ccc(Cl)s1	?	-97	23µM	?	?	?
C[C@@H]1CN([C@@H](C)CO)C(=O)CCCn2nncc2CO[C@@H]1CN(C)C(=O)Nc1ccc2c(c1)OCO2	0	0	0	-	0	0
O=C(CSCC(=O)OCC(=O)N1CCN(C(=O)c2ccco2)CC1)Nc1ccc(Cl)cc1	0	0	0	-	0	0
CCc1cc2c(=O)c(-c3nc4ccccc4[nH]3)coc2c(CN2CCCCC2C)c1O (stereo unspecified)	?	0	10.3µM	20.6µM	?	0
Cc1ccc(N(CC(=O)Nc2ccc(Br)c(C)c2)S(=O)(=O)c2c(C)[nH]c(=O)[nH]c2=O)cc1	0	0	0	0	0	0
Fc1cccc(Nc2nc(N3CCOCC3)nc(N3CCOCC3)n2)c1	0	?	0	?	18µM	0
CC1(C)CC(=O)C=C(c2n[nH]nc2C2=CCCCC2)C1	0	0	0	-	0	0
COC(=O)c1ccc(/C=C2\SC(=S)N(CCCC(=O)NCCCN3CCOCC3)C2=O)cc1	?	0	23.1µM	0	?	?
NC(N)=Nc1nc(-c2ccccc2)c2cc(F)ccc2n1	21µM	-90	12µM	0	21µM	21µM
CN1C(=O)c2ccccc2Sc2ccc(NC(=O)NC3CC3)cc21	0	0	?	0	?	0
CCCCCCn1c(=O)n2n(c1=O)C[C@]1(OC(=O)NCc3ccccc3)CN(S(=O)(=O)c3ccc(C)cc3)C[C@]1(O)C2	0	0	15µM	-	?	0
CCN(CC)S(=O)(=O)c1ccc(N2CCCC2)c(NC(=O)c2ccc(OC)cc2OC)c1	0	?	16µM	?	18µM	0
COc1ccc(Cn2c(C(=O)O)c(CNCc3ccc(OC)cc3OC)c3ccc(C)cc32)cc1	-	-	9.2µM	-	14.6µM	-
CC(C)C[C@@H]1CN(CCCC[C@H]2CNC(=O)C(=O)N2CCC2CCCCC2)C(=O)C(=O)N1CCc1ccc(O)cc1	0	0	0	-	0	0
CC(=O)Nc1cc(-c2cccc(NS(C)(=O)=O)c2)cn2c(-c3ccccc3)cnc12	?	0	?	-	?	?
CCN(CC)S(=O)(=O)c1ccc(N2CCCCC2)c(NC(=O)/C(C#N)=C/c2ccc(OC)cc2)c1	0	0	16µM	?	?	0
O=C(CSc1nc2ccc(Cl)cc2[nH]1)NC1CCCc2ccccc21 (stereo unspecified)	?	?	20.6µM	?	?	0
Cc1ccc(CN2CCN(/N=C\c3cccc([N+](=O)[O-])c3)CC2)cc1	0	-62	?	0	0	0
